# From PubChem BioAssay
# NCOA1 inh: human NCOA1 inhibition. AID 588354. inhibition, % at 3.6 µM. hit rate 0.12% among 360,000. HEK293 GAL4-SRC1 luciferase reporter, luminescence. Q15788;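 active means inhibition above the campaign mean plus 3 SD, with each screening campaign given its own cutoff, cut at about 60% in these data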;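 further: 0% = DMSO treated cells and 100% = gossypol at 36 µM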
# Shn3 3UTR inh: inhibitors of Schnurri-3 3'UTR reporter in osteoblasts; Clone20 osteoblast Shn3 3'UTR firefly luciferase, 24 h; inhibition, % at 12.5 µM; hit rate 0.52% among 360,000;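 active means mean inhibition of at least 75% with every replicate also reaching 75%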;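 further: 0% = median of neutral control wells and 100% = pilot-screen positive control compound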
# Gli-Sufu antag: antagonists of Gli-Sufu signaling | Sufu-KO-LIGHT fibroblasts, Gli luciferase reporter luminescence | inhibition, % at 5 µM | hit rate 0.74% among 340,000 | AID 588413;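 active means inhibition above about 55%, limit read from the data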;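 further: 0% = DMSO-treated cells and 100% = wells with medium but no cells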
# SRC2 inh: human SRC2 (NCOA2) inhibition; Q15596; HEK293 GAL4-SRC2 luciferase reporter, luminescence; inhibition, % at 9 µM; hit rate 0.17% among 370,000;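 active means inhibition above the mean inhibition of all tested compounds plus 3 SD, set per campaign, cut at about 52% in these data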;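 further: 0% = DMSO treated cells and 100% = cells given Gossypol at 36 µM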
# NR5A2 inv ag: NR5A2 inverse agonism in reporter assay; O00482; HEK293T StAR-luciferase reporter, LRH-1 transfected, 24 h; inhibition, % at 3.6 µM; hit rate 0.13% among 360,000; AID 602396;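 active means inhibition above the mean inhibition of all tested compounds plus 3 SD, cut at about 73% in these data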;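 further: 0% = DMSO wells and 100% = reporter-only cells lacking LRH-1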
# Target sequence (O00482 whole entry, looked up): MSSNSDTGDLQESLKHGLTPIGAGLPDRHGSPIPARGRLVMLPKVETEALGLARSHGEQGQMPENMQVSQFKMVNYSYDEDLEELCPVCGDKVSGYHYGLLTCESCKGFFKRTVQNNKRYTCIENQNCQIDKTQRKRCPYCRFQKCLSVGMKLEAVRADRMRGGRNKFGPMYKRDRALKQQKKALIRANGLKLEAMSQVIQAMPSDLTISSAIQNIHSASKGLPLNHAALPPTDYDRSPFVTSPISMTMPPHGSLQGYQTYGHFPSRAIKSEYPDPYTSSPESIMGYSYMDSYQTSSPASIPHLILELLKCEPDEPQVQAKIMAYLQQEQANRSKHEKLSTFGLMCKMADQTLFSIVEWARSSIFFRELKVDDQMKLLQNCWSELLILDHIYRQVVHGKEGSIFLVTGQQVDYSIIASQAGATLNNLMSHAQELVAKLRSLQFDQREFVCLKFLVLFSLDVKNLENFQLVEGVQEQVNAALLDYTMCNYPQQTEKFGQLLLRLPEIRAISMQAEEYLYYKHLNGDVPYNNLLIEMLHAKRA
# SRC3 inh: inhibitors of human steroid receptor coactivator 3 (SRC3) | HEK293 GAL4-SRC3 luciferase reporter, luminescence | inhibition, % at 3.6 µM | hit rate 0.17% among 360,000 | AID 588352;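 active means inhibition above a per-campaign cutoff, the mean of all compounds plus 3 SD, cut at about 60% in these data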;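 further: 0% = DMSO-treated cells and 100% = gossypol-treated cells at 36 µM; higher means less SRC3-driven luciferase light from the GAL4 reporter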
# Gli-Sufu confirm: confirmation of Gli-SUFU pathway antagonists; Sufu-KO-LIGHT cells, Gli luciferase reporter, luminescence; AID 602428; shares compounds with Gli-Sufu antag; hit rate 40% among 2,500; inhibition, % at 5 µM;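 active means mean inhibition at 5 µM reaching about 45%, limit read from the data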;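 further: plate controls were DMSO-treated cells for no effect and wells lacking cells for full effect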
# SufuKO cytotox: counter-screen for Gli-SUFU antagonists: cytotoxicity; shares compounds with Gli-Sufu antag; Sufu-KO-LIGHT cells cytotoxicity, ATP luminescence; cytotoxicity, % at 5 µM; AID 651994; hit rate 32% among 2,500;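 active means mean cytotoxicity at 5 µM above about 25%, limit read from the data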;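 further: cells exposed to compound overnight for roughly 16 to 18 hours; plate controls were DMSO wells with cells for no effect and medium without cells for full effect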
# Wnt3a cs: inhibits Wnt3a reporter, counter-screen for Gli-SUFU antagonists; shares compounds with Gli-Sufu antag; Wnt-LIGHT cells, Wnt3a-driven luciferase reporter, luminescence; inhibition, % at 6.25 µM; hit rate 20% among 2,500; AID 651995;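 active means mean inhibition above about 25%, limit read from the data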
# Active calls of the source: *; x = not tested or not shown. Only some compounds are listed: those with a hit (about 1.1% of all), similar ones and a draw of the others.
SMILES,NCOA1 inh,Shn3 3UTR inh,Gli-Sufu antag,SRC2 inh,NR5A2 inv ag,SRC3 inh,Gli-Sufu confirm,SufuKO cytotox,Wnt3a cs
CN1C2CCCC1CC(NC(=O)c1nn(C)c3ccccc13)C2 (stereo unspecified),x,x,x,-39.6,x,x,x,x,x
Cn1c(C(=O)NC2CCCC2)cc2c(=O)n(C)c3ccccc3c21,2.7,-2.8,98.6*,-34.3,6.0,9.2,30.9,14.3,-22.2
Cc1ccccc1CNC(=O)CCNS(=O)(=O)c1ccc(OC(F)(F)F)cc1,-10.9,1.2,94.5*,11.3,6.3,5.9,11.7,22.8,-25.9
COC(=O)[C@]12C[C@H](CC(=O)NCc3ccc(OC)c(OC)c3)C(=O)N(Cc3ccc(Cl)cc3Cl)C1=C[C@H](C(C)(C)C)O[C@@H]2C,x,x,x,5.3,x,x,x,x,x
COc1ccc(C=Nn2c(-c3n[nH]c4c3CCC4)n[nH]c2=S)cc1OCc1ccccc1,x,x,x,18.1,x,x,x,x,x
COc1ccc(CNCC#Cc2ccccc2)c(OC)c1,x,x,x,8.1,x,x,x,x,x
O=C(Nc1cccc(C(=O)O)c1)Nc1ccc2c(c1)OCO2,-71.4,74.4,-61.7,-87.0,-107.6,-53.1,x,x,x
Cc1ccccc1CN1CCCCC(NC(=O)c2cc(-c3ccccc3)no2)C1=O (stereo unspecified),x,x,x,2.5,x,x,x,x,x
O=C(Cc1ccc(F)cc1)NCCS(=O)(=O)N1CCN(c2ccccc2)CC1,6.7,-15.5,97.3*,5.9,-8.9,5.1,9.8,8.1,-55.6
CCOC(=O)C1(CCOc2ccccc2)CCN(Cc2cccc(OC)c2OC)CC1,14.5,69.1,55.7*,2.9,-6.6,9.9,24.5,9.3,-26.8
COc1cccc(N2CCN(C(=O)C3CCN(S(=O)(=O)c4ccc5c(c4)oc(=O)n5C)CC3)CC2)c1,-3.3,7.1,60.9*,-14.6,-11.9,-3.0,30.2,-2.2,-8.1
COc1cc(C(=O)NNC(=S)NC(=O)c2ccc(F)cc2)cc(OC)c1OC,11.6,45.2,57.1*,-22.0,2.9,19.1,13.5,18.4,-19.3
CCOC(=O)N1CCN(C(=O)CSc2ccc3nnc(-c4ccccn4)n3n2)CC1,-11.7,-0.4,10.1,10.9,-21.7,-0.4,x,x,x
CCCn1c(O)c(N=NC(=O)CNC(=O)c2cccnc2)c2ccccc21,-17.4,-1.3,6.9,-4.1,-12.3,-21.7,x,x,x
Cc1ccc(N/C(N)=N/c2nc3c(c(=O)[nH]2)CCCC3)c(C)c1,-19.5,8.6,-0.7,-5.1,3.8,3.6,x,x,x
CC(Sc1nc2ccccc2[nH]1)C(=O)NC1CCCCC1C (stereo unspecified),3.1,10.0,-12.9,5.0,23.4,11.8,x,x,x
C=CCN1C(=O)[C@@H](CC(=O)NCc2cccc(C(F)(F)F)c2)[C@]2(C(=O)OC)CCCCC=C12,x,x,x,12.4,x,x,x,x,x
Cn1nc(CC(=O)Nc2ccc(N3CCN(C(=O)OC(C)(C)C)CC3)cc2)c2ccccc2c1=O,15.1,x,65.7*,25.1,35.8,33.0,77.7*,38.6*,37.4*
Cc1cc(Nc2ccc(Cl)cc2)nc(NCc2ccccc2)n1,3.2,76.6,45.5,-5.6,19.6,22.8,x,x,x
CC(=O)N1c2ccc(S(=O)(=O)N3CCC(C(=O)N4CCN(c5cccc(C(F)(F)F)c5)CC4)CC3)cc2CC1C (stereo unspecified),21.2,82.7,73.5*,13.9,2.7,25.6,80.7*,34.1*,17.3
COc1ccc(CN2C(=O)CCCC2(C)c2nnnn2-c2c(C)cccc2C)cc1OC (stereo unspecified),x,x,x,6.3,x,x,x,x,x
CC1CCN(Cc2c(C(=O)N/N=C/c3ccccc3O)nnn2-c2nonc2N)CC1,28.6,80.0,52.0,8.1,-6.9,48.2,62.2*,22.8,27.0*
CC1(C)CC(=O)C2=C(C1)Nc1ccccc1NC2c1cccs1 (stereo unspecified),4.4,-9.2,57.8*,-5.1,2.2,-0.1,21.0,8.0,-0.8
CCn1c2ccccc2c2cc(NC(=O)c3cc(OC)c(OC)c(OC)c3)ccc21,8.7,7.3,70.7*,27.0,34.1,30.4,59.8*,64.1*,0.3
